Experimental data published in PubChem BioAssay (NCATS).
Records with an inconclusive call do not appear. Unmarked numbers belong to inactive results. The source made the active and inactive calls. Calls follow the shape of the full dose curve.

Test: Confirmatory qHTS to identify inhibitors of SARS-CoV-2 cell entry (AID 1645844); also: nearly all actives have a fitted effect of over 45% in size
Conditions: SARS-CoV-2 pseudotyped particle cell entry, luciferase; series mostly up to 57.2 µM; activity, negative = inhibition: at the top concentration
Source text: Assay Provider: Wei Zheng, Ph.D.
National Center for Advancing Translational Sciences, National Institute of Health, Rockville, MD.
SARS-CoV-2 spike protein, within the viral envelope, mediates viral attachment and infection of host cells. The SARS-CoV-2 spike protein specifically binds to the host receptor ACE2 (Angiotensin-converting enzyme 2). This interaction promotes endocytosis of the viral particle, additional events lead to viral-host cell membrane fusion and release of the viral contents, allowing viral replication.
While SARS-CoV-2 requires BSL-3 facilities for live virus work, pseudotyped partices (PP) that incorporate SARS-CoV-2 spike proteins without replication elements could facilitate studies on viral entry mechanisms in a BSL-2 setting. This PP cell entry assay could also enable screening of small molecule compound libraries in BSL-2 setting to identify inhibitors of SARS-CoV-2 cell entry.
SEQUENCE No. (e.g., 1, 2, 3, etc.); […] (e.g., Cells, Incubation, Reagent, etc.); VALUE and DESCRIPTION.
1. Cells. Seed 1500 HEK293-ACE2 cells (Expi293F with stable expression of human ACE2) in 2 uL/well media (DMEM, 10% FBS, 1x L-glutamine, 1x Pen/Strep, 1 ug/ml puromycin) in white 1536-well assay plates (Greiner #782073).
2. Incubation. Incubate at 37C with 5% CO2 overnight (~16 h).
3. Compounds. Dispense 23 nL/well compounds in DMSO via pin transfer.
4. Incubation. Incubate for 1 hr at 37C 5% CO2.
5. Reagent. Dispense 2 uL/well of SARS-CoV-2-S pseudotyped particles (PP). [a] PPs are produced with murine leukemia virus pseudotyping). [b] SARS-CoV-2-S is Wuhan-Hu-1 sequence (BEI #NR-52420) with C-terminal 19 amino acid truncation.
6. Centrifugation. […]
7. Incubation. Incubate at for 48 hr at 37C 5% CO2
8. Centrifugation. Remove supernatant with gentle centrifugation using a Blue Washer (BlueCat Bio).
9. Reagent. Dispense 4 uL/well of Bright-Glo Luciferase detection reagent (Promega #E2620).
10. Incubation. Incubate for 5 min at room temperature.
11. Detection. Read luminescence signal (Viewlux plate reader, PerkinElmer). Data was normalized with wells containing SARS-CoV-2-S PP as 100%, and wells containing bald PP (no fusion protein) as 0%.
% is scaled to controls: 0 for no effect and ±100 for the full control effect; potency is read from the fitted curve at half-maximal effect.

SMILES	Potency	activity, negative = inhibition [%]
O=C(O)c1ccc2c(c1)nc(Nc1cccc(Cl)c1)c1ccncc12	2150 nM (active)	–
CC(=O)Nc1ccc([C@H](C)C(=O)Nc2ncc(C(C)C)s2)cc1	4820 nM (active)	–
Cc1n[nH]c(C)c1Cc1sc2c(c1C(=O)N1C[C@H](O)CO1)c(=O)n(C)c(=O)n2CC(C)C	393 nM (active)	–
CC(C)[C@H](C(=O)Nc1ccc(C(=O)NO)cc1)c1ccccc1	–	-88.8
O=C(Nc1ccncc1)C(=O)c1cn(Cc2ccc(Cl)cc2)c2ccccc12	961 nM (active)	–
Cc1ccc(C(N)=O)cc1Nc1nccc(-c2cn(C(C)C)c3cnccc23)n1	1710 nM (active)	–
CC(=O)c1c(C)c2cnc(Nc3ccc(N4CCNCC4)cn3)nc2n(C2CCCC2)c1=O	17100 nM (active)	–
Cc1cc(Nc2nc(N[C@@H](C)c3ncc(F)cn3)ncc2Cl)n[nH]1	2710 nM (active)	–
COc1cc2nccc(Oc3ccc(NC(=O)C4(C(=O)Nc5ccc(F)cc5)CC4)cc3)c2cc1OC	2150 nM (active)	–
CN(c1ncccc1CNc1nc(Nc2ccc3c(c2)CC(=O)N3)ncc1C(F)(F)F)S(C)(=O)=O	857 nM (active)	–
CC(C)(C)c1cnc(CSc2cnc(NC(=O)C3CCNCC3)s2)o1	4290 nM (active)	–
O=c1[nH]c(-c2ccc(C(F)(F)F)cc2)nc2c1CSCC2	9610 nM (active)	–
Cc1ccccc1-n1c(Cn2ncc3c(N)ncnc32)nc2cccc(C)c2c1=O	7640 nM (active)	–
CS(=O)(=O)c1cccc(CNc2nc(Nc3ccc4c(c3)CCC(=O)N4)ncc2C(F)(F)F)c1	192 nM (active)	–
O=C(c1cc(Cc2n[nH]c(=O)c3ccccc23)ccc1F)N1CCN(C(=O)C2CC2)CC1	27100 nM (active)	–
COc1cc(Nc2ncc3c(n2)-c2ccc(Cl)cc2C(c2c(F)cccc2OC)=NC3)ccc1C(=O)O	10.8 nM (active)	–
COc1cc([C@@H]2c3cc4c(cc3[C@@H](O)C3COC(=O)C32)OCO4)cc(OC)c1O (stereo partly drawn)	1710 nM (active)	–
N#CCNC(=O)c1ccc(-c2ccnc(Nc3ccc(N4CCOCC4)cc3)n2)cc1	9610 nM (active)	–
CCc1c(C(=O)C(N)=O)c2c(OCC(=O)O)cccc2n1Cc1ccccc1	–	-22.4
CNC(=O)c1cc(Oc2ccc(NC(=O)Nc3ccc(Cl)c(C(F)(F)F)c3)c(F)c2)ccn1	8570 nM (active)	–
CN1CC[C@@H](c2c(O)cc(O)c3c(=O)cc(-c4ccccc4Cl)oc23)[C@@H](O)C1	1210 nM (active)	–
CCCS(=O)(=O)Nc1ccc(F)c(C(=O)c2c[nH]c3ncc(-c4ccc(Cl)cc4)cc23)c1F	68.1 nM (active)	–
Cc1cc(Nc2cc(N3CCN(C)CC3)nc(Sc3ccc(NC(=O)C4CC4)cc3)n2)n[nH]1	121 nM (active)	–
